A selection: hits, their analogues and other compounds. The true share with any hit is near 2.2%.
IDH1 R132H inh: blocks human mutant IDH1 R132H enzyme. 390,000 tested, 0.093% active. O75874. Potency, µM (top dose mostly 76.6 µM), usual class: inhibitors. IDH1-R132H enzyme, NADPH consumption, diaphorase/resazurin fluorescence; also: nearly all actives have a fitted effect of over 65% in size
Target sequence (O75874 whole entry R132H, stated change not applied): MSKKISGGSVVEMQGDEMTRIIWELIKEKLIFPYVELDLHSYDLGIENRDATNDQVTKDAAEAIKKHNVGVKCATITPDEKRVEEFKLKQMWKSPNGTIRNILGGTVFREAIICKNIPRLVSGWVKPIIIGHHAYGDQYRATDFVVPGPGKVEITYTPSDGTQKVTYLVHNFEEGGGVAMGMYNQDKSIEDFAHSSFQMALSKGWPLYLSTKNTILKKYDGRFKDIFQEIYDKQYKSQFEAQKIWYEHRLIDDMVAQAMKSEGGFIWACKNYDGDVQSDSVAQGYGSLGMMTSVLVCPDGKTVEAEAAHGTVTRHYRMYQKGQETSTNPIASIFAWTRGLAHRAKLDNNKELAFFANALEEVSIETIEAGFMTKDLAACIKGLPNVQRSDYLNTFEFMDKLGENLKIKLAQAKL
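IDH1-R132H (0.5 ug/mL) preincubated 30 min with compound, then NADPH (0.016 mM) and alpha-KG (2 mM) added; 80 min at RT, pH 7.5. Remaining NADPH coupled via diaphorase/resazurin to fluorescence (540/590 nm); concentration-response curves normalized to no-enzyme control.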
ATXN viability: reduces viability in counter-screen for ATXN expression inhibitors | 400,000 tested, 0.49% active | Potency, µM (series often up to 56.7 µM), usual class: cytotoxic | S2 cells (HEK-293 line with an ATXN2-luciferase reporter) viability, CellTiter-Fluor protease fluorescence, 24 h | AID 651635; also: nearly all actives have a fitted effect of over 40% in size
TGFb inhibitor: TGF-b pathway inhibition | HepG2 CAGA-GFP TGF-b/SMAD3 reporter, GFP fluorescence, 18 h; TGF-beta stimulated, 500 pg/mL final | Potency, µM (doses to about 46.1 µM), usual class: inhibitors | 410,000 tested, 1.2% active | AID 588855; also: nearly all actives have a fitted effect of over 65% in size
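HEPG2 CAGA-GFP, 1000 cells/well; 2 h settle, 37 C; cpd via pin tool; TGF-b 500 pg/mL final; 18 h, 37 C; GFP imaging ex488/em500-530; %Activity normalised to -TGF-b and +DMSO controls; CRC fit, curve class.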
HepG2 tox: counter-screen for TGF-b inhibitors: cytotoxicity in HepG2 cells | HepG2 CAGA-GFP viability, ATP luminescence, 18 h | Potency, µM (titrated, usually from 46.1 µM), usual class: cytotoxic | 410,000 tested, 0.76% active | AID 588856
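HepG2 CAGA-GFP cells (1000/well, DMEM with 1% FBS) received compound, then TGF-beta at 500 pg/mL final, and were incubated 18 hours at 37 degrees C. Viability was read by CellTiter-Glo luminescence. Media-only wells were set as complete cell-killing and DMSO as no toxicity.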
ATXN2 expr inh: inhibitors of ATXN2 expression; HEK-293 ATXN2-luciferase reporter, luminescence, 24 h; Potency, µM (highest dose often 57 µM), hits mostly inhibitors; 360,000 tested, 0.72% active; AID 1745845; also: nearly all actives have a fitted effect of over 55% in size
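qHTS (up to 57 uM final) was run with 24 h compound exposure of reporter cells at 37 °C. Each well was multiplexed: SteadyGlo luminescence measured ATXN2-luciferase expression after a fluorogenic Gly-Phe-AFC viability readout (25 uM final).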
LDHA inh: blocks human lactate dehydrogenase A; P00338; purified LDHA, NADH/diaphorase-resazurin fluorescence; hits give low values; activity change, % (values are at about 110 or 230 µM); 480,000 tested, 0.15% active; AID 1347041; in the data active = activity change below about -30%; inconclusive = mostly about -25% to -30%
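Enzyme activity of human lactate dehydrogenase 5 (2 nM; 0.06 mM NADH, 0.2 mM pyruvate, 5 min, RT) is measured via a resazurin/diaphorase fluorescence readout of residual NADH.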
Each line names hits and unclear results; the compound was inactive in the other large screens; ! = not confirmed by another sample. Unless noted, calls follow the shape of the dose curve; as a rule, active = well fitted curve in the direction sought with a large enough effect; inconclusive = small, poorly fitted or top-dose-only effect, or another doubt; inactive = no such curve, though single readings can be large; an effect the other way counts as inactive or inconclusive.

COC(=O)c1ccc(N=c2sc(C(=O)OC)cc(=O)n2C)cc1	none
N#CCCN(Cc1ccccc1)C(C(=O)NC1CCCCC1)c1cc2ccccc2o1 (configuration not stated)	TGFb inhibitor 13µM (no result: IDH1 R132H inh, ATXN viability)
Cc1cnc(N)nc1-c1ccccc1	ATXN viability inconclusive (no result: ATXN2 expr inh)
Oc1ccccc1C1C=C(c2ccc3c(c2)OCO3)NC(c2cccc(F)c2)N1 (configuration not stated)	TGFb inhibitor inconclusive, HepG2 tox 18µM (no result: IDH1 R132H inh, ATXN viability, ATXN2 expr inh)
Cc1ccc(NC(=O)Nc2nnc(N(C)Cc3ccccc3)s2)c(C)c1	none (no result: ATXN viability, ATXN2 expr inh)
O=C(Nc1nnc(S(=O)(=O)N2CCc3ccccc32)s1)c1cccc(Cl)c1	TGFb inhibitor 7.9µM, ATXN2 expr inh inconclusive
OCCCn1c(-c2ccccc2)csc1=Nc1ccccc1	ATXN viability inconclusive
CCN(CC)c1ccc(NC(=S)Nc2ccccc2)cc1	none (no result: IDH1 R132H inh, ATXN viability, TGFb inhibitor, HepG2 tox, ATXN2 expr inh)
COc1ccccc1Nc1nn2c(=O)c3ccc(C(=O)NCCc4ccccc4)cc3nc2s1	TGFb inhibitor 2.24µM, HepG2 tox 3.16µM (no result: ATXN viability, ATXN2 expr inh)
COCCNCC(=O)NC12CC3CC(CC(C3)C1)C2	none
Cc1ccc(-n2c3c(c(=O)[nH]c2=O)CN(Cc2ccccn2)CN3)cc1C	none (no result: IDH1 R132H inh, ATXN viability, TGFb inhibitor, HepG2 tox, ATXN2 expr inh)
CNc1cc(C)c(C#N)c2nc3ccccc3n12	none (no result: ATXN viability)
CCCN(CCC)CCNC(=O)c1cc2c(-c3ccc(Cl)cc3)nn(C)c2s1	ATXN viability inconclusive, ATXN2 expr inh inconclusive
COC(=O)c1[nH]c(C)c(/C(O)=C2\C(=O)C(=O)N(CCCn3ccnc3)C2c2cccc(OC)c2)c1C (configuration not stated)	LDHA inh -40 (no result: IDH1 R132H inh, ATXN viability, TGFb inhibitor, HepG2 tox, ATXN2 expr inh)
CCN1CCOC(CC(=O)Nc2ccc([N+](=O)[O-])cc2)C1=O (configuration not stated)	HepG2 tox 20µM
C/C(=N\Nc1nc2ccccc2s1)c1cccs1	TGFb inhibitor inconclusive
COc1ccccc1C(=O)Nc1onc2c1CCCC2	none
O[C@@H]1CN(CC2CCCCC2)[C@@H](c2ccc(Cl)cc2)C[C@H]1n1cc(C2CC2)nn1	ATXN viability 20µM, ATXN2 expr inh inconclusive
CCCCc1c(-c2ccccc2)ncn1CCc1ccccc1OC	ATXN2 expr inh inconclusive (no result: IDH1 R132H inh, ATXN viability, TGFb inhibitor, HepG2 tox)
CCOC(=O)c1c(-c2ccccc2)oc2ccc(NS(=O)(=O)c3ccccc3)cc12	ATXN viability inconclusive, TGFb inhibitor 16µM, ATXN2 expr inh inconclusive
COc1cc(OC)c(/C=N/NC(N)=S)cc1Br	none
COc1cccc2nc(-c3cccs3)nc(NN3C(=O)C=C(C)C3=O)c12	ATXN2 expr inh 6.11µM (no result: IDH1 R132H inh, ATXN viability, TGFb inhibitor, HepG2 tox)
CN(C)c1ccc(/C=C/c2ccc3ncccc3c2)cc1	none (no result: IDH1 R132H inh, ATXN viability, ATXN2 expr inh)
CCC(=O)Nc1ccc(-c2nnc(SCC(=O)N3CCCCC3)n2C)cc1	none
CCc1ccccc1N1CC(c2nc3ccccc3n2CCCCOc2ccccc2OC)CC1=O (configuration not stated)	none
C/C=C(/C)C(=O)OC1CC(C)(C)C[C@H]2C3=CC[C@@H]4[C@@]5(C)CCC(O[C@@H]6O[C@@H](C(=O)O)[C@@H](O)C(O[C@@H]7OC[C@H](O)[C@@H](O)[C@@H]7O[C@@H]7OC(CO)C(O)[C@@H](O)[C@@H]7O)C6O[C@@H]6OC(CO)C(O)C(O)C6O)[C@@](C)(CO)[C@@H]5CC[C@]4(C)[C@]3(C)CC(O)[C@@]12CO (some centres not stated)	ATXN viability 32µM, TGFb inhibitor 14µM, HepG2 tox 14µM
CC(C)C[C@H]1CN([C@@H](CC(C)C)CN2CCC[C@@H]2CN2C(=O)C(=O)NC[C@@H]2Cc2ccccc2)C(=O)C(=O)N1CC1CCCCC1	IDH1 R132H inh inconclusive, ATXN viability inconclusive, TGFb inhibitor 18µM
CC1(C)CC(=O)C(CC2C(=O)CC(C)(C)CC2=O)C(=O)C1	none
COc1cc(NC(=O)C23CC4CC(C2)CC(n2cnc([N+](=O)[O-])n2)(C4)C3)cc(OC)c1	none
CN(CC(=O)Nc1ccccc1F)CC(=O)Nc1ccc(F)c(F)c1F	none (no result: ATXN2 expr inh)
Cc1cccc(-c2noc(CNC(=O)COc3ccccc3C)n2)c1	none
